Data on one compound can be found in ChEMBL document CHEMBL2218924, “A broad activity screen in support of a chemogenomic map for kinase signalling research and drug discovery” (Biochem J, 2013).

For assay [1], the target named is Tyrosine-protein kinase SYK (Homo sapiens) (UniProt P43405). To be noted: at 10 µM.
Assay [2] concerns the target T1, Mitogen-activated protein kinase kinase kinase 7 (Homo sapiens) (UniProt O43318).
T1 sequence (whole entry): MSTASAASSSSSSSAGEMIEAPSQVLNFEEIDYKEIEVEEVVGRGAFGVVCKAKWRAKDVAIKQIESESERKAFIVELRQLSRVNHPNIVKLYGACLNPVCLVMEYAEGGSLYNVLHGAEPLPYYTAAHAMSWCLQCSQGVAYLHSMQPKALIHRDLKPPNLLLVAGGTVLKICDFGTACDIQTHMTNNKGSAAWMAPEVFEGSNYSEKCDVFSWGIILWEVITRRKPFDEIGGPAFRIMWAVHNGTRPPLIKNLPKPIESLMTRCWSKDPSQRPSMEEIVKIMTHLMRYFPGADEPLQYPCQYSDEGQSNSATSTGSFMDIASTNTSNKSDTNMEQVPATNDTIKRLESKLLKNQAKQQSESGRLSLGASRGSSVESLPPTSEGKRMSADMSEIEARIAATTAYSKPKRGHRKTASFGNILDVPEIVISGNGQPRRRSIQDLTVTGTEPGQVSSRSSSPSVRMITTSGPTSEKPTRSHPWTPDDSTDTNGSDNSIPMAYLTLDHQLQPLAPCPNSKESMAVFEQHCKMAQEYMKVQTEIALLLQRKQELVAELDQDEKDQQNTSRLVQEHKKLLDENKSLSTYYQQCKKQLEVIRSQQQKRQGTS
To be noted: at 1 µM.

The target in assay [3] is T2, Serine/threonine-protein kinase TAO1 (Homo sapiens) (UniProt Q7L7X3).
T2 sequence (whole entry): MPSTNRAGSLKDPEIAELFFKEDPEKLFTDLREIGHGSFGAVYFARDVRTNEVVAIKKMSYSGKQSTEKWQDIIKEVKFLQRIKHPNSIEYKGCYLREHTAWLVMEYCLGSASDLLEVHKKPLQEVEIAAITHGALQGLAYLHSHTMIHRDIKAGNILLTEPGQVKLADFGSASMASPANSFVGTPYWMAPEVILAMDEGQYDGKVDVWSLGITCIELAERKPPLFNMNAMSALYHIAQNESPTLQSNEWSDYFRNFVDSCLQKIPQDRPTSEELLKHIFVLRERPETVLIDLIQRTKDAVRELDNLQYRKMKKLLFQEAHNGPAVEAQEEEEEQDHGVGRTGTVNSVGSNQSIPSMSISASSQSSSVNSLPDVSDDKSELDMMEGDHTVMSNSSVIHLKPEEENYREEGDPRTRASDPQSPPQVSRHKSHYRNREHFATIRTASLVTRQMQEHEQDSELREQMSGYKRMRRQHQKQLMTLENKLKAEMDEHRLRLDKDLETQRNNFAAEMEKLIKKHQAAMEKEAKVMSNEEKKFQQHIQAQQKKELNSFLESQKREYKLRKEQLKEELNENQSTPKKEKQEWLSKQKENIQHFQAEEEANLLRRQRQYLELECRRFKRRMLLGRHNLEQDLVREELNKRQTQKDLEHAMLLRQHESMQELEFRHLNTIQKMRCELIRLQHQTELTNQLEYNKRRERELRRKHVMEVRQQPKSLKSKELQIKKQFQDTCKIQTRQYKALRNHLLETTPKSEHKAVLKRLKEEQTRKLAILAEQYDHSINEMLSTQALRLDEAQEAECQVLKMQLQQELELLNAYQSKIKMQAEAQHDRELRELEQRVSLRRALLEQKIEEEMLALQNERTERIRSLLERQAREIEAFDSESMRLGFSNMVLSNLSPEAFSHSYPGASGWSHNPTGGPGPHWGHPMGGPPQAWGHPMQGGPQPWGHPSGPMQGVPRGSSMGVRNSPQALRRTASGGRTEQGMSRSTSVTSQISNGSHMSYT
As to conditions: at 1 µM.

For assay [4], the target named is T2, Serine/threonine-protein kinase TAO1 (Homo sapiens). As to conditions: at 10 µM.
In assay [5] the target is T3, Serine/threonine-protein kinase TAO2 (Homo sapiens) (UniProt Q9UL54).
T3 sequence (whole entry): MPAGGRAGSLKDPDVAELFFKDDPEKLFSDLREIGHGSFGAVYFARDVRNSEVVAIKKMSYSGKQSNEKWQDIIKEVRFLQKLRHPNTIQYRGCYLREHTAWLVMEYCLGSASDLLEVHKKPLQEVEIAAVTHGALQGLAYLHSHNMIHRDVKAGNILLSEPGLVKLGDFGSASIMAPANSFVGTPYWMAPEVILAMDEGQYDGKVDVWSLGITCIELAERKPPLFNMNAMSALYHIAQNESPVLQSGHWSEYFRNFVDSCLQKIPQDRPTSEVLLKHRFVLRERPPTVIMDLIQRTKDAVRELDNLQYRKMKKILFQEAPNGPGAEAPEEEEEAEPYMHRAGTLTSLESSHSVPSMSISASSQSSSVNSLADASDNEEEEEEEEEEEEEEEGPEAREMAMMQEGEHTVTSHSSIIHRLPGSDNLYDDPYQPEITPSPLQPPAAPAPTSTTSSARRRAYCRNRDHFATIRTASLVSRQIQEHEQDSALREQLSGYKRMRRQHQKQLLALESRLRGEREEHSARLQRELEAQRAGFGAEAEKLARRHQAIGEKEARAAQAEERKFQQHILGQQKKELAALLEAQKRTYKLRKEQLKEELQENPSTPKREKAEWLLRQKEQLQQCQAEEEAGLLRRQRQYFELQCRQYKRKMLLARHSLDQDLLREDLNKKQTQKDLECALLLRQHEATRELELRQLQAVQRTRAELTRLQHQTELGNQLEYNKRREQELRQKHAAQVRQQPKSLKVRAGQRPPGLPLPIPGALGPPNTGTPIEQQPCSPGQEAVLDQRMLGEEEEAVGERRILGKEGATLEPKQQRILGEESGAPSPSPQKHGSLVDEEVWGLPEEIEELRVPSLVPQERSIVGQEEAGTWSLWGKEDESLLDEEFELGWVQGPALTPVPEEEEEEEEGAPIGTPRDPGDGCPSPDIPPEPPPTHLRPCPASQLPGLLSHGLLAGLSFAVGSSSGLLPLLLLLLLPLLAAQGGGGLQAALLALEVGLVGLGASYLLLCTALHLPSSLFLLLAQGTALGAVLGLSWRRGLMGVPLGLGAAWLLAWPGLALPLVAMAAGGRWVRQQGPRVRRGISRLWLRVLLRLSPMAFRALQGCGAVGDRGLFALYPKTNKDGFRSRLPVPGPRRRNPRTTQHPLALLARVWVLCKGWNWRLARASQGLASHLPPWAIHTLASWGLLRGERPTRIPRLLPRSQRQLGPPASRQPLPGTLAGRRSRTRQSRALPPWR
To be noted: at 1 µM.

In assay [6] the target is T3, Serine/threonine-protein kinase TAO2 (Homo sapiens). As to conditions: at 10 µM.
The target in assay [7] is T4, Serine/threonine-protein kinase TAO3 (Homo sapiens) (UniProt Q9H2K8).
T4 sequence (whole entry): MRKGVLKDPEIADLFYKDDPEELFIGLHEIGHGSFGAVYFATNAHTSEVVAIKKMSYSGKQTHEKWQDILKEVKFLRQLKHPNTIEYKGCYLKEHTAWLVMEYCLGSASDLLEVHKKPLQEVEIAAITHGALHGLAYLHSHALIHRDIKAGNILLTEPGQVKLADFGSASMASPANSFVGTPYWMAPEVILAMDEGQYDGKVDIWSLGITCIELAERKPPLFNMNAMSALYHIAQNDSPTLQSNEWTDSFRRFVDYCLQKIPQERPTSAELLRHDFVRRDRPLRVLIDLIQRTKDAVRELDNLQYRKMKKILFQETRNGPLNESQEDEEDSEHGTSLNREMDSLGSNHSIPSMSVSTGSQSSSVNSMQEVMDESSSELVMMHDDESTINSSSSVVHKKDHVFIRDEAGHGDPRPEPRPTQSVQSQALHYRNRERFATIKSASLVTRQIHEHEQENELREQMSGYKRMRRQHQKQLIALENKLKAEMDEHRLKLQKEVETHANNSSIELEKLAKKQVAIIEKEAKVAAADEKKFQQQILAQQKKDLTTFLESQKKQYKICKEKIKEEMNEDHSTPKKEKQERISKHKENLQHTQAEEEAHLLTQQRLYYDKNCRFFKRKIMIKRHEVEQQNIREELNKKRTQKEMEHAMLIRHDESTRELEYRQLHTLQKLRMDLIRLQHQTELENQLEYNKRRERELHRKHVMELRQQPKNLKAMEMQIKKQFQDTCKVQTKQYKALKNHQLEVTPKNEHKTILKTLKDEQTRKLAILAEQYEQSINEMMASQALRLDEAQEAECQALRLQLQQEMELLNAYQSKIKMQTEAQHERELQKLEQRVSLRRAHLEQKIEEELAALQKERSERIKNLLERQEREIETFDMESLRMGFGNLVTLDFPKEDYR
As to conditions: at 1 µM.

Assay [8] concerns the target T4, Serine/threonine-protein kinase TAO3 (Homo sapiens). As to conditions: at 10 µM.
For assay [9], the target named is T5, Serine/threonine-protein kinase TBK1 (Homo sapiens) (UniProt Q9UHD2).
T5 sequence (whole entry): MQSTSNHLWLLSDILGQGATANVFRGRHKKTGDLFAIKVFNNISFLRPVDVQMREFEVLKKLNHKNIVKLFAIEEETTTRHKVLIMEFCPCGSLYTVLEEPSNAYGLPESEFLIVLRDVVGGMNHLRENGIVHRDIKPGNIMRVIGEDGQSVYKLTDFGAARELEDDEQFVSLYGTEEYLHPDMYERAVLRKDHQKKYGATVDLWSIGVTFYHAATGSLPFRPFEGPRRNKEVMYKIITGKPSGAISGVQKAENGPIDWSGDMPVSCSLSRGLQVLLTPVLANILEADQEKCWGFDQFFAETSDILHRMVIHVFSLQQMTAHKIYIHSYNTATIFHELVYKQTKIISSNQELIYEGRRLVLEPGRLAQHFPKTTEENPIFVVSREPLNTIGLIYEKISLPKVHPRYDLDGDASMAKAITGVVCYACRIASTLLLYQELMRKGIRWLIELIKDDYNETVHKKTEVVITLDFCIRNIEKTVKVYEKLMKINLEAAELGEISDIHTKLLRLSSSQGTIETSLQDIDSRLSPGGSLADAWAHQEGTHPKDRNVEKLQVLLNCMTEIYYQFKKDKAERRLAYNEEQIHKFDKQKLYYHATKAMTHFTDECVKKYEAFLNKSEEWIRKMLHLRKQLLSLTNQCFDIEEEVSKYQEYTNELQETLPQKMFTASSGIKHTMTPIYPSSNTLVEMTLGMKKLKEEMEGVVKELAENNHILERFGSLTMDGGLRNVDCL
As to conditions: at 1 µM.

Turning to `O=C1NC(=O)c2cc(Nc3ccc(F)cc3)c(Nc3ccc(F)cc3)cc21`, the residual activity was 78% in [1]; 83% in assay [2]; 83% in assay [3]; 39% in assay [4]; 63% in assay [5]; 21% in [6]. Also, the residual activity in assay [7] came to 79%; in [8], 37%; in assay [9] it was 69%.
